# Test results taken from the supplement of paper PMC9844399.
# Where a name gives a salt, the structure may show the parent alone.
# Test system: HeLa
# Assay: nuclear count per well, robust Z-score vs DMSO; higher = more cells (less toxicity)
# Details: 10 µM; 6 h
# 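Also: Hoechst-stained nuclei counted by automated confocal imaging of four fields per well in 384-well plates, with the robust Z-score based on the per-plate DMSO median and robust SD.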
row,SMILES,nuclear count per well
1,CCN(CC)C(=O)N1CCN(C)CC1 [Diethylcarbamazine citrate],0.644
2,Nc1ncn([C@@H]2O[C@H](CO)[C@@H](O)[C@H]2O)c(=O)n1 [Azacytidine],0.175
3,CC(C)NCC(O)c1ccc(NS(C)(=O)=O)cc1 (stereo not given),0.48
4,C1CCC(C(CC2CCCCN2)C2CCCCC2)CC1 (stereo not given) [Perhexiline maleate salt],-0.947
5,CCCCC[C@H](O)C/C=C1/C(=O)C=C[C@@H]1C/C=C\CCCC(=O)O [D12-Prostaglandin J2],0.379
6,O=P(O)(O)C(O)(Cn1ccnc1)P(=O)(O)O [Zoledronic acid],0.461
7,C=CCNC1=C2C[C@@H](C)C[C@H](OC)[C@H](O)[C@@H](C)/C=C(\C)[C@H](OC(N)=O)[C@@H](OC)/C=C\C=C(/C)C(=O)NC(=CC1=O)C2=O [17-Allylamino-geldanamycin],-0.211
8,CC(=O)CC(c1ccccc1)c1c(O)c2ccccc2oc1=O (stereo not given) [Warfarin],1.11
9,Oc1cc2c(cc1O)CN(C(=S)NCCc1ccc(Cl)cc1)CCC2 [Capsazepine],-1.71
10,CCOC(=O)C(C)(C)Oc1ccc(Cl)cc1 [Clofibrate],0.519
11,C#C[C@]1(O)CC[C@H]2[C@@H]3CCC4=CCCC[C@@H]4[C@H]3C(=C)C[C@@]21CC [Desogestrel],0.13
12,NNc1nncc2ccccc12,0.131
13,N#CC(C#N)=C(N)/C(C#N)=C/c1ccc(O)cc1,-0.33
14,Cc1cccc(Nc2nc(-c3ccncc3)cs2)c1,-0.258
15,CC(=O)N[C@@H](CC(C)C)C(=O)N[C@@H](CC(C)C)C(=O)N[C@H](C=O)CCCNC(=N)N [Leupeptin],-0.325
